Compound activity deposited in PubChem BioAssay by National Center for Advancing Translational Sciences (NCATS).
FEN1 inhibitor – qHTS Assay for the Inhibitors of Human Flap endonuclease 1 (FEN1) | P39748 | 390,000 tested, 0.35% active | AID 588795, 2011 | Recombinant FEN1 flap cleavage, fluorescence, 15 min | Potency, µM (series often up to 114 µM), inactives show at the top dose activity change, negative = inhibition, hits mostly inhibitors; also: % is scaled to controls: 0 for no effect and ±100 for the full control effect; nearly all actives have a fitted effect of over 65% in size
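With each library titrated from low to high concentration, compounds met 10 nM FEN1 for 15 min at room temperature before 50 nM substrate was added; readings at 0 and 15 min fed four-parameter Hill curve fits.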
Pol iota inh – qHTS for Inhibitors of Polymerase Iota. Pol iota fluorescent replication assay, 10 min. Potency, µM (highest dose often 115 µM), for inactives: at the top dose activity, negative = inhibition, usual class: inhibitors. 390,000 tested, 1% active
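Pol iota at 10 nM preincubated 15 min with compounds at room temperature; reaction started with fluorescent substrate, 50 nM final. Fluorescence read kinetically at 0 and 10 min; buffer-only wells as negative control.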
Pol eta inh – qHTS for Inhibitors of Polymerase Eta; DNA polymerase eta (Homo sapiens), Q9Y253; recombinant Pol eta, fluorescent DNA replication assay; Potency, µM (doses to about 114 µM), for the others: top-dose activity change, negative = inhibition, usual class: inhibitors; 390,000 tested, 1.2% active; also: % is scaled to controls: 0 for no effect and ±100 for the full control effect
Target sequence (Q9Y253 whole entry, looked up): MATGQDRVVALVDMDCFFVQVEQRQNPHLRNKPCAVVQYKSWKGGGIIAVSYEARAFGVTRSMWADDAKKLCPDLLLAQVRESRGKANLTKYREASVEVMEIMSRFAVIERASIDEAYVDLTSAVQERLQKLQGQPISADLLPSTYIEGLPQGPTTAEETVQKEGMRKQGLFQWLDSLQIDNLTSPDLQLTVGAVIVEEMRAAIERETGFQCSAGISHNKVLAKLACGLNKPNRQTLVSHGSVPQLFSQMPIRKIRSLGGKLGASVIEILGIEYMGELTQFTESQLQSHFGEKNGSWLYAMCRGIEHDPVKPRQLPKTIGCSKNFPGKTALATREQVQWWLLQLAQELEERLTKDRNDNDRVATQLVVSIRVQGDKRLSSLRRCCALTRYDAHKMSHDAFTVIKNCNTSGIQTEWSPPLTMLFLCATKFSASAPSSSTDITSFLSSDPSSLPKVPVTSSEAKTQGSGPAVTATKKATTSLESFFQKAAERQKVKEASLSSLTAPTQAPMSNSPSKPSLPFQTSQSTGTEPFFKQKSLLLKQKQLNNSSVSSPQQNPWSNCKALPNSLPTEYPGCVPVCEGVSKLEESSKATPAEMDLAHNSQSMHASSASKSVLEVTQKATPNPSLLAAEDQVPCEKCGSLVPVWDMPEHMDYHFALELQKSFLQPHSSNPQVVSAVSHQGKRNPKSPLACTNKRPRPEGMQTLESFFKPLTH
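Fluorescent replication assay: 50 nM final substrate added after a 15 min room-temperature compound preincubation with 10 nM enzyme. Signal taken at 0 min and again at 10 min.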
TDP1 inh – qHTS Assay for Inhibitors of Tyrosyl-DNA Phosphodiesterase (TDP1); Tyrosyl-DNA phosphodiesterase 1 (Homo sapiens), Q9NUW8; recombinant TDP1, AlphaScreen DNA substrate cleavage; Potency, µM (top dose mostly 130 µM), for inactives: at the highest dose activity change, negative = inhibition, usual class: inhibitors; 350,000 tested, 0.28% active; AID 485290, 2010; also: % is scaled to controls: 0 for no effect and ±100 for the full control effect; nearly all actives have a fitted effect of over 40% in size
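E. coli-derived human Tdp1, 1 nM final. Cpd preinc 15 min RT; substrate 15 nM final, 5 min RT; AS bead mix 10 ug/ml final, 10 min RT. Signal loss = tyrosine-FITC cleavage. No-enzyme wells = max signal.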
Pol beta inh – qHTS Assay for Inhibitors of DNA Polymerase Beta; P06746; Pol beta primer extension/strand displacement, fluorescence kinetic; Potency, µM (doses to about 114 µM), without a hit: top-dose activity change, negative = inhibition, hits mostly inhibitors; 340,000 tested, 1.3% active; also: % is scaled to controls: 0 for no effect and ±100 for the full control effect
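Enzyme-only controls used 10 nM Pol beta; buffer lacking enzyme served as negative control. Compound preincubated 15 min, then 50 nM substrate added; 0 and 10 min reads at room temperature.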
Pol kappa inh – qHTS for Inhibitors of Polymerase Kappa. DNA polymerase kappa (Homo sapiens), Q9UBT6. purified Pol kappa, fluorescent DNA synthesis assay, 10 min. Potency, µM (series often up to 107 µM), for the others: top-dose activity, negative = inhibition, hits mostly inhibitors. 400,000 tested, 0.53% active; also: % is scaled to controls: 0 for no effect and ±100 for the full control effect
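Inhibition of 10 nM Pol kappa is measured by a fluorescent read-out at 0 and 10 min following addition of 50 nM substrate (final), with a 15-min room-temperature compound preincubation.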
Numbers without * were called inactive; ? = inconclusive; · = not tested or not shown; [ ] = remark or other dose. Sampled rows, rich in hits. Any-hit rate of the full collection: about 2.4%. Calls follow the shape of the dose curve; as a rule, active = well fitted curve in the direction sought with a large enough effect; inconclusive = small, poorly fitted or top-dose-only effect, or another doubt; inactive = no such curve, though single readings can be large; an effect the other way counts as inactive or inconclusive. Potency is read from the fitted curve at half-maximal effect.

SMILES	FEN1 inhibitor	Pol iota inh	Pol eta inh	TDP1 inh	Pol beta inh	Pol kappa inh
CCCCOc1ccc(CNC(=O)CN2C(=O)CCn3nc(-c4cn(C)c5ccccc45)cc32)cc1	-13%	-12%	-1%	2%	1%	-5%[60.1 µM]
COc1cc(/C=N/NC(=O)c2ccc(=O)[nH]n2)ccc1O	-8%	100µM*	?	0%	20µM*	?
C#CCOCCOCCOCCNc1nc(N2CCN(C(=O)C(Cc3cc4ccccc4[nH]3)n3cc(C(N)C(C)CC)nn3)CC2)nc(N2CCN(C(=O)C(Cc3cc4ccccc4[nH]3)n3cc(C(N)C(C)CC)nn3)CC2)n1 (stereo unspecified)	?	?	-2%	6%	20µM*	1%
O=[N+]([O-])c1ccc(/C=N/Nc2nc(-c3ccccc3)c3cc(Br)ccc3n2)o1	9%	-1%	?	5%	10%	-7%
CCCn1c(CCC(=O)O)ccc1-c1ccccc1	12%	94%	-19%	6%	3%	-8%
O=C(Nc1cccc(-c2nc3cccnc3s2)c1)c1cccnc1Cl	-4%	17%	2%	1%	2%	-3%
CCN(CC)S(=O)(=O)c1cc(-c2nn(C)c(=O)c3ccccc23)ccc1C	-11%	?	?	·	45µM*	-9%
CN(C)CCNC(=O)c1ccc2c(c1)NC(=O)C(CS(=O)(=O)Cc1cccc(Br)c1)N2 (stereo unspecified)	-10%	-1%	-25%	10%	-18%	-5%[60.1 µM]
COc1ccc(OC)c(NC(=O)CCn2cccn2)c1	11%	49%	-8%	5%	1%	2%
Cc1nn2c(=O)cc(COc3ccc(/C=C(\C#N)C(=O)Nc4ccccc4)cc3Cl)nc2s1	7%	?	-22%	·	?	-13%
COc1ccc(CN(C#N)c2nc(SC)nc(N(C)C)n2)cc1	?	89µM*	?	0%	2%	?
CC(C)CN1CCCC2(CCN(C(=O)c3csnn3)CC2)C1	·	·	·	·	·	-2%[60.1 µM]
O=C(CSc1nc(-c2ccco2)nc2cc(=O)[nH]n12)Nc1ccc(F)cc1	16%	?	2%	0%	40µM*	-17%
O=C(C1=C(O)C(=O)N(c2nc3ccc(Cl)cc3s2)C1c1ccco1)c1ccco1 (stereo unspecified)	-36%	7.9µM*	20µM*	-2%	·	40µM*
COc1ccc(C(=O)COC(=O)CCNS(=O)(=O)c2ccccc2)c(OC)c1	-11%	50µM*	?	3%[0.505 µM]	·	-22%
C[C@@H]1NC(=O)[C@H](CC(N)=O)NC(=O)c2cc([N+](=O)[O-])cc(I)c2OCC[C@@H](C(=O)NC(CC(=O)O)C(N)=O)NC1=O (stereo partly specified)	-17%	?	20µM*	-3%	-21%	79µM*
O=C(CSCc1ccc(Cl)cc1)N/N=C/c1ccc(OCC(=O)Nc2ccccc2)cc1	15%	?	-16%	-3%	79µM*	0%
Cc1ccc(N(CC(O)COCc2ccco2)S(=O)(=O)c2ccc(C)cc2)cc1 (stereo unspecified)	-19%	?	50µM*	2%	22µM*	89µM*
O=C(Nc1ccc(N2CCOCC2)c2nonc12)C1CCCC1	1%	?	-6%	6%	31%	-7%
CCOC(=O)c1ccc(Nc2ncccc2[N+](=O)[O-])cc1	-3%	64%	-4%	6%	15%	0%
CCOc1ccc(C(NC(=O)CC)c2c(O)ccc3ccccc23)cc1 (stereo unspecified)	-24%	-15%	-10%	3%	0%	-4%
CCCn1c(SCC(=O)Nc2ccccc2Cl)n[nH]c1=O	-6%	34%	-19%	0%	5%	-1%
